The results in this text go back to PubChem BioAssay (NCATS).

Inconclusive results are not listed. The source made the active and inactive calls. Calls follow the shape of the dose curve; as a rule, active = well fitted inhibition curve with a large enough effect; inconclusive = small, poorly fitted or top-dose-only effect; inactive = flat fitted curve, though single readings scatter.

The subject of this assay is CRL-7250. Nature of the assay: qHTS assay to identify novel small-molecules to repurpose for Merkel cell carcinoma treatment (AID 1296009). Also: nearly all actives have a fitted effect of over 60% in size. The settings on record: MCC and control cell lines, CellTiter-Glo viability, 72 h; series mostly up to 44.8 µM. In a few lines: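 Viability readout: ATP luminescence (CellTiter-Glo) after 72 hr drug exposure at 37 degree celsius. Dose-response format was 8 points for NPC and 11 points for MIPE; data normalized to in-plate controls.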
In general terms: Quantitative high-throughput screening tests each substance at several concentrations.
In the case of `CN1CCN(C2=Nc3ccccc3Oc3ccc(Cl)cc32)CC1`, the compound was classed as inactive. Consider `Cc1cccc(Nc2ccncc2S(=O)(=O)NC(=O)NC(C)C)c1`, for which the compound was classed as inactive. As for `CC12CC3CC(C)(C1)CC(N)(C3)C2`, the result was inactive.

Consider `CC(S)C(=O)NCC(=O)O` (stereo not given), for which the outcome was inactive. On to `Cc1ccc(S(=O)(=O)NC(=O)NN2CC3CCCC3C2)cc1` (stereo not given), for which the compound was called inactive.

In the case of `Cc1cccc(C)c1OCC(C)N` (stereo not given), the result was inactive. With `O=C1CCC(N2C(=O)c3ccccc3C2=O)C(=O)N1` (stereo not given), the result was inactive.

As to `O=C(O)CCNC(=O)c1ccc(N=Nc2ccc(O)c(C(=O)O)c2)cc1`, the compound was called inactive. Then `CS(=O)c1ccc(-c2nc(-c3ccc(F)cc3)c(-c3ccncc3)[nH]2)cc1` (stereo not given), with “inactive”; and `CCN(CC)CCOC(=O)C1(C2CCCCC2)CCCCC1`, with “inactive”.

In the case of `CN(CCOc1ccc(NS(C)(=O)=O)cc1)CCc1ccc(NS(C)(=O)=O)cc1`, the call was inactive.

Take `CC1(C)S[C@@H]2[C@H](NC(=O)Cc3ccccc3)C(=O)N2[C@H]1C(=O)O` (tested in a mixture with another compound): the result was inactive. As to `Cc1ccc(C)c(OCCCC(C)(C)C(=O)O)c1`, the outcome was inactive.

For `C[C@@H](NCCCc1cccc(C(F)(F)F)c1)c1cccc2ccccc12`, the call was inactive. As for `CC(=O)OCC(CCn1cnc2cnc(N)nc21)COC(C)=O`, the compound was called inactive. `Cc1cc2c(s1)Nc1ccccc1N=C2N1CCN(C)CC1`: the compound was called inactive. On to `NC(=O)c1cn(Cc2c(F)cccc2F)nn1`, for which the call was inactive. For `COc1cc(Cc2cnc(N)nc2N)cc(OC)c1OC`, the outcome was inactive. `COc1cc2nc(N3CCN(C(=O)C4CCCO4)CC3)nc(N)c2cc1OC` (stereo not given): the outcome was inactive.

In the case of `O=NN(CCCl)C(=O)NC1CCCCC1`, the compound was called inactive. For the compound `CN(C)c1nc(N(C)C)nc(N(C)C)n1`, the call was inactive. `CC(c1cc2ccccc2s1)N(O)C(N)=O` (stereo not given): the outcome was inactive. Turning to `Cc1nc(-c2ccc(OCC(C)C)c(C#N)c2)sc1C(=O)O`, the compound was classed as inactive. Turning to `CCC1C(=O)OCC1Cc1cncn1C` (stereo not given), the result was inactive.

For the compound `COc1cc(C(C)=O)ccc1OCCCN1CCC(c2noc3cc(F)ccc23)CC1`, the call was inactive. As for `C1N2CN3CN1CN(C2)C3`, the call was inactive.

Consider `CCCCc1ncc(/C=C(\Cc2cccs2)C(=O)O)n1Cc1ccc(C(=O)O)cc1`, for which the compound was classed as inactive. On to `CN(C)c1ccc(O)c2c1C[C@H]1C[C@H]3[C@H](N(C)C)C(=O)C(C(N)=O)=C(O)[C@@]3(O)C(=O)C1=C2O`, for which the compound was called inactive. The value for `Cc1ccc(S(=O)(=O)NC(=O)NN2CCCCCC2)cc1` was “inactive”; that for `CCOC(=O)[C@H](CCc1ccccc1)N[C@@H](C)C(=O)N1Cc2cc(OC)c(OC)cc2C[C@H]1C(=O)O` was “inactive”. As to `Oc1cn2c(n1)Nc1ccc(Cl)c(Cl)c1C2`, the outcome was “inactive [at 17.4 µM]”.

In the case of `C[C@@H]1CC(=O)NN=C1c1ccc(NN=C(C#N)C#N)cc1`, the compound was classed as inactive. For `CNCC[C@H](Oc1cccc2ccccc12)c1cccs1`, the result was inactive. `CS(=O)(=O)CCNCc1ccc(-c2ccc3ncnc(Nc4ccc(OCc5cccc(F)c5)c(Cl)c4)c3c2)o1`: the result was inactive.

As for `O=C1[C@H](CC[C@H](O)c2ccc(F)cc2)[C@@H](c2ccc(O)cc2)N1c1ccc(F)cc1`, the outcome was inactive. For `CC(C(=O)O)c1cccc(C(=O)c2ccccc2)c1` (stereo not given), the compound was classed as inactive. Take `O=C1NC(=O)C(c2ccccc2)(c2ccccc2)N1`: the call was inactive. On to `C[C@H]1O[C@H](O[C@H]2[C@H](O)[C@@H](O)[C@@H](O[C@H]3[C@H](O)[C@@H](O)[C@H](O)O[C@@H]3CO)O[C@@H]2CO)[C@H](O)[C@@H](O)[C@@H]1N[C@H]1C=C(CO)[C@@H](O)[C@H](O)[C@H]1O`, for which the result was inactive.

Turning to `O=C1N=C(O)CN1/N=C/c1ccc(-c2ccc([N+](=O)[O-])cc2)o1`, the call was inactive. Consider `CNS(=O)(=O)CCc1ccc2[nH]cc(C3CCN(C)CC3)c2c1`, for which the call was inactive.
